Screening results (PubChem)
The list is not random: actives were taken first. Their share in the collection is about 7.3%.
FLuc counter: firefly luciferase modulation, counter-screen for miR-21 project; purified FLuc, Km substrates, luminescence inhibition; Potency, µM (series often up to 57.5 µM), actives largely listed as inhibitors; 360,000 tested, 6.9% active; AID 588342; further: nearly all actives have a fitted effect of over 55% in size
Target sequence (P08659 whole entry, looked up): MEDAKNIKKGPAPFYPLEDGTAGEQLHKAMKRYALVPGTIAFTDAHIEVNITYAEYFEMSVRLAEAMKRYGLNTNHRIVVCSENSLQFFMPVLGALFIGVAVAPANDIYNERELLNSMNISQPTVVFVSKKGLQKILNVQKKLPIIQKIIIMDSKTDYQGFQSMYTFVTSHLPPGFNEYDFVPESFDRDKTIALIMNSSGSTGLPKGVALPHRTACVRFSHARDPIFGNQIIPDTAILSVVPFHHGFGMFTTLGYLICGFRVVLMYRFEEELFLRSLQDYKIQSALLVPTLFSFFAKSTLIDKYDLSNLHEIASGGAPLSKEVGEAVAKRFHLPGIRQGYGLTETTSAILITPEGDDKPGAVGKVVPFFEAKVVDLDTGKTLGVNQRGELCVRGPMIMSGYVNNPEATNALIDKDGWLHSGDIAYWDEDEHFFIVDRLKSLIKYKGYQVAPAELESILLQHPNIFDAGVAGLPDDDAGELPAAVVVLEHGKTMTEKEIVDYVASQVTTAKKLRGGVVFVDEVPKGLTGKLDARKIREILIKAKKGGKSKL
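Purified P. pyralis luciferase (10nM final) with 10uM D-luciferin and 10uM ATP (Km levels) in 50mM Tris acetate pH 7.5, 10mM Mg acetate, 0.01% Tween-20, 0.05% BSA; qHTS 6-point titration, ~60 µM downward; luminescence read.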
SMN2 splice enh: enhancers of SMN2 splice variant expression | HEK293 SMN2-luciferase splicing reporter, luminescence, 30-36 h | Potency, µM (top dose mostly 46.1 µM), most hits filed as activators | 210,000 tested, 2.8% active | AID 1458; further: nearly all actives have a fitted effect of over 55% in size
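qHTS luciferase splicing reporter: luminescence rises when SMN2 exon 7 is included in transfected HEK293 cells. Compound exposure lasted 30-36 h at 37C, with 4.5 mM final sodium butyrate as control, followed by a ONE-Glo read.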
Rab9 prom act: activators of Rab9 promoter. Huh7 Rab9 promoter-luciferase reporter, luminescence, 24 h. Potency, µM (titrated, usually from 9.22 µM), most hits filed as activators. 320,000 tested, 2.8% active. AID 485297; further: nearly all actives have a fitted effect of over 60% in size
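Huh7 cells stably carrying a Rab9 promoter-luciferase reporter, 1500 cells per well in OP-MEM I with 10% FBS, treated with compound 24 hours at 37C. Luciferase activity read by luminescence after 10 minutes with Amplite reagent.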
ELG1 genotox: induces genotoxicity in HEK293T cells with luciferase-tagged ELG1 | Potency, µM (highest dose often 46 µM), usual class: activators | HEK293T ELG1-luciferase reporter, luminescence, 16 h | 330,000 tested, 1.3% active; further: nearly all actives have a fitted effect of over 60% in size
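DMSO vehicle served as control against compound-treated ELG1-luciferase HEK293T cells; exposure lasted 16 hr at 37 °C and 5% CO2, followed by ONE-Glo luminescence detection after 30 min.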
NPC1 promoter act: NPC1 promoter activation. AID 485313. Potency, µM (doses to about 9.22 µM), hits mostly activators. Huh7 NPC1 promoter luciferase reporter, 24 h. 320,000 tested, 2.4% active; further: nearly all actives have a fitted effect of over 60% in size
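Quantitative HTS used a cell-based reporter: Huh7 cells stably bearing the NPC1 promoter upstream of luciferase were treated with compounds for 24 h, and promoter activation was read as luminescence.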
uPA surface inh: inhibitors of cell surface uPA generation; cell surface uPA generation assay, qHTS; Potency, µM (titrated, usually from 38.3 µM), most hits filed as inhibitors; 330,000 tested, 0.31% active; active means well fitted inhibition curve with a large enough effect; inconclusive means small, poorly fitted or top-dose-only effect; inactive means no such curve, though single readings can be large or run the other way; tested in mouse RAW 264.7 cells; further: nearly all actives have a fitted effect of over 55% in size
A number is an active result; . = inactive; ? = inconclusive; / = no result given; [ ] = remark or other dose. Unless noted, the call rests on the fitted dose curve; in most records, active means well fitted curve in the direction sought with a large enough effect; inconclusive means small, poorly fitted or top-dose-only effect, or another doubt; inactive means no such curve, though single readings can be large; an effect the other way counts as inactive or inconclusive.

SMILES | FLuc counter | SMN2 splice enh | Rab9 prom act | ELG1 genotox | NPC1 promoter act | uPA surface inh
Cc1ccc(CNC(=O)C2CCN(S(=O)(=O)c3ccc4c(c3)oc(=O)n4C)CC2)cc1 | . | . | / | / | / | /
Cc1cc(NS(=O)(=O)c2ccc(NC(=S)Nc3ccc(Cl)cc3C)cc2)no1 | . | / | . | . | . | .
Cc1cc(C)cc(Nc2cc(C(=O)NCc3ccccc3)c3ccccc3n2)c1 | 4.78µM | . | / | / | / | /
COc1ccc(N2CCN(C(=O)Cn3cnc4sc(C)c(S(=O)(=O)N5CCC(C)CC5)c4c3=O)CC2)cc1 | . | . | / | / | / | /
Cc1c(O)ccc(/C(Cc2ccc3ccccc3n2)=N\N)c1O | 15µM | / | . | . | . | ?
Nc1ccc(CCc2nc3ccccc3o2)cc1 | 2.7µM | 13µM | 1.6µM | 2.9µM | 2.5µM | .
Cc1ccc(OCC(=O)OCC(=O)Nc2ccc3c(c2)OCO3)cc1C | / | / | / | . | / | .
CCN(CC)S(=O)(=O)c1ccc2c(c1)nc(CN(C)C(=O)c1cccc(Cl)c1)n2C | . | / | / | / | / | /
Cc1ccc(-n2ncc3c(Nc4ccccc4C)ncnc32)cc1 | 3.4µM | / | / | / | / | /
O=C(COc1ccc([N+](=O)[O-])cc1)Nc1ccc(CN2CCOCC2)cc1 | . | . | . | . | . | .
CCOc1ccc2nc(N3CCC(C(=O)Nc4nnc(CC)s4)CC3)sc2c1 | ? | 2.2µM | 4µM | 12µM | 1.1µM | .
O=C(NC1CCCCCC1)C(=O)NC1CCCC1 | ? | 12.6µM | 2.24µM | . | ? | .
CC1(C)SC(=S)N(NC(=O)Nc2ccccc2)C1N(O)C(=O)Nc1ccccc1 (configuration not stated) | . | . | . | . | . | .
O=[N+]([O-])c1ccc2nc(-c3ccc(Cl)cc3)n(OCc3ccccc3)c2c1 | 12µM | . | ? | ? | ? | .
Cc1cc(C)cc(NC(=O)C(=O)NCC(c2cccnc2)N2CCc3ccccc32)c1 (configuration not stated) | . | / | / | / | / | /
Cc1ccc(SCc2nc(N)nc(Nc3ccccc3C)n2)c(C)c1 | 27µM | . | . | . | . | .
Cc1cccnc1NC(=O)c1sc2ccccc2c1Cl | 2.69µM | / | 2.51µM | 3.66µM | 1.41µM | .
Cc1ccc2nc(N/C(=N/S(=O)(=O)c3ccc(F)cc3F)c3ccccc3)sc2c1 | ? | / | . | . | . | .
COc1ccc(C(=O)Nc2ccc(NC(=O)c3ccco3)cc2)cc1 | . | / | . | ? | . | .
O=C(Cc1ccccc1F)Nc1nc2ccccc2[nH]1 | . | . | . | . | . | .
CC(=O)Nc1ccc(/C=C2\CCc3ccccc3C2=O)cc1 | 6.75µM | / | ? | ? | 3.16µM | .
C[C@@H](C[N+](C)(C)C)OC(N)=O | / | . | / | / | / | /
CCOc1ccc2oc(C(=O)Nc3cc(C)ccn3)c(C)c2c1 | 0.338µM | / | 0.501µM | ? | 0.631µM | .
CCOC(=O)C1CCN(C(=O)CNC(=O)c2nn(-c3ccc(OC)cc3)c(=O)c3ccccc23)CC1 | 2.7µM | / | . | . | . | .
C/C(=N/NC(=O)C(=O)N/N=C(/C)c1ccccc1)c1ccccc1 | ? | . | . | . | . | /
SMILES | FLuc counter | SMN2 splice enh | Rab9 prom act | ELG1 genotox | NPC1 promoter act | uPA surface inh
CCOc1ccccc1NC(=O)Nc1nnc(N2CCCC(C)C2)s1 (configuration not stated) | . | / | / | / | / | /
CC(/C=N/NC(=O)c1cccs1)=C\c1ccccc1 | 2.1µM | 4µM | 0.79µM | . | 1µM | .
Cc1sc2nc3ccc(N4CCCCC4)nn3c(=O)c2c1C | 8.5µM | . | ? | . | ? | .
O=C(O)c1c(NC(=O)c2cccc3ccccc23)sc2c1CCC2 | ? | . | .[1.84 µM] | . | . | .
COc1ccc2c(Cl)c(C(=O)N/N=C/c3ccc4c(c3)OCO4)sc2c1 | . | . | . | . | . | .
S=C(Nc1ccccc1)N1CCc2ccccc21 | ? | / | . | . | . | .
COc1ccc2oc(C(=O)C3CC3)c(N)c2c1 | 13µM | ? | ? | ? | ? | .
COc1ccc(C(=O)Nc2ccc(S(=O)(=O)N3CCN(C)CC3)cc2)cc1 | / | / | / | / | / | .
COc1ccccc1OCCCCOc1ccccc1F | 13µM | . | . | . | . | .
COc1ccccc1CNC(=O)CCc1nnc2ccc(NCCCN3CCCC3=O)nn12 | . | / | . | . | . | .
N#C/C(=C/c1ccc(N2CCCCC2)cc1)c1cccc(F)c1 | 5.4µM | ? | 3.2µM | 18µM | 4µM | .
CCC1C(=O)n2nc(-c3ccccc3)cc2N=C1C (configuration not stated) | 13.5µM | 12.6µM | 2.82µM | ? | ? | .
Cn1nnnc1SCC(=O)c1ccco1 | . | . | . | . | . | .
CC(C)C(OC(=O)CN1C(=O)c2ccccc2C1=O)C(=O)NC1CCCCC1 (configuration not stated) | . | / | . | . | . | .
CC1(C)NC(=O)N(CCCCOc2ccc(Br)cc2Cl)C1=O | . | . | . | . | . | .
COc1ccc(/C(N)=N/OC(=O)CSc2ccccc2)cc1 | 4.8µM | . | 3.2µM | ? | ? | .
Cc1cccc(Nc2nnc(SCC(=O)Nc3ccc(C(=O)O)cc3)s2)c1 | 1.7µM | . | . | . | . | .
Cc1ccc(NC(=S)c2ccncc2)c(C)c1 | . | / | . | . | . | ?
Cc1ccc(C2=C(O)c3ccccc3C(=O)C2=O)cc1 | ? | / | . | . | . | .
O=C(Cc1cccs1)Nc1nc2c(s1)CCCC2 | 17µM | 13µM | 2.8µM | ? | ? | /
COc1cccc(-c2cc(C(=O)Nc3ccccc3SC)no2)c1 | 7.6µM | . | ? | ? | ? | /
Cc1ccc(NC(=O)CCNC(=O)c2ccc(Cl)cc2)cc1F | . | . | . | . | . | .
O=c1c2ccccc2cnn1Cc1n[nH]c(=S)n1-c1ccc(Cl)cc1 | . | . | . | . | . | .
COc1ccc(NC(=O)c2ccccc2Oc2ccccc2)cc1 | . | / | . | . | . | .
CCOC(=O)N/N=C\c1ccccc1OC/C=C/c1ccccc1 | 4.3µM | / | . | ? | ? | .
SMILES | FLuc counter | SMN2 splice enh | Rab9 prom act | ELG1 genotox | NPC1 promoter act | uPA surface inh
CCC1CN(C(=O)N2CCC(C(=O)N3CCN(c4ccccc4)CC3)CC2)c2ccccc2O1 (configuration not stated) | . | / | / | / | / | /
CC(=O)c1ccc(NC(=S)Nc2ccc(Br)c(Cl)c2)cc1 | . | . | . | . | . | .
CCN(Cc1cnn(C)c1)Cc1nc(C(c2ccccc2)c2ccccc2)no1 | . | / | . | . | . | .
CCc1ccccc1OCC(=O)Nc1ccc(S(N)(=O)=O)cc1 | . | 35µM | . | . | . | /
CC1CCCC(C)N1C(=O)c1cc(-c2ccc3c(c2)OCO3)on1 (configuration not stated) | 11µM | / | 2µM | . | 2µM | .
Cc1ccc(/C=N/NC(=O)c2n[nH]c3c2CCCC3)cc1 | 2.4µM | / | . | 6.5µM | ? | .
COc1ccccc1C(=O)Nc1cc(-c2ccc(C)cc2)no1 | 6µM | ? | ? | ? | ? | .
FC(F)(F)c1cnc(-c2cnc(-c3ccccn3)nc2)c(Cl)c1 | 11µM | 11µM | 0.71µM | . | ? | .
C/C(=C\c1ccccc1)C(=O)n1nnc2ccccc21 | 19µM | . | . | . | . | /
